{"source": "paper PMC7862700", "about": "“An all-to-all approach to the identification of sequence-specific readers for epigenetic DNA modifications on cytosine”", "assay_in_all_cases": "DAPPL (digital affinity profiling via proximity ligation, sequencing); 10 mM Tris-HCl pH 7.5, 50 mM NaCl, 1 mM DTT, 4% glycerol, room temperature, 30 min; GST-TFs on glutathione beads, 16-mer random dsDNA library, 0.1% formaldehyde crosslink after washing; high values mean tight binding", "details_in_all_cases": "protein: recombinant; tags: N-terminal GST; dsDNA, one strand shown", "key": {"FEV": {"biological_target": "T1, FEV (Homo sapiens, UniProt Q99581 1-238)", "T1 sequence": "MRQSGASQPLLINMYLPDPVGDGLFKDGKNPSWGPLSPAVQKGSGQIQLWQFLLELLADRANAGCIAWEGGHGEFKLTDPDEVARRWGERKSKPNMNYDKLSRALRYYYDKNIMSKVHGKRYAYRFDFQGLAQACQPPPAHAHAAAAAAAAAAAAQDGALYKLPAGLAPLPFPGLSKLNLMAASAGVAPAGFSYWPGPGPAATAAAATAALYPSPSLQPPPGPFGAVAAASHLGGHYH", "how_it_was_run": "(§1)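 GST fusions of human transcription factors were expressed in yeast and captured with glutathione beads. Once given DNA barcodes and pooled alongside a tag-only sample, they were incubated for 30 min at room temperature with 200 nmole of a random double-stranded 16-mer DNA library in Tris/NaCl/DTT/glycerol buffer, then washed, crosslinked (0.1% formaldehyde), proximity-ligated, PCR-amplified and sequenced on an Illumina NextSeq500. The binding signal of each hexamer is its read frequency for a factor divided by its frequency for the tag-only sample.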"}, "ETV5": {"biological_target": "ETV5 (Homo sapiens, UniProt P41161 1-510)", "sequence (P41161 whole entry)": "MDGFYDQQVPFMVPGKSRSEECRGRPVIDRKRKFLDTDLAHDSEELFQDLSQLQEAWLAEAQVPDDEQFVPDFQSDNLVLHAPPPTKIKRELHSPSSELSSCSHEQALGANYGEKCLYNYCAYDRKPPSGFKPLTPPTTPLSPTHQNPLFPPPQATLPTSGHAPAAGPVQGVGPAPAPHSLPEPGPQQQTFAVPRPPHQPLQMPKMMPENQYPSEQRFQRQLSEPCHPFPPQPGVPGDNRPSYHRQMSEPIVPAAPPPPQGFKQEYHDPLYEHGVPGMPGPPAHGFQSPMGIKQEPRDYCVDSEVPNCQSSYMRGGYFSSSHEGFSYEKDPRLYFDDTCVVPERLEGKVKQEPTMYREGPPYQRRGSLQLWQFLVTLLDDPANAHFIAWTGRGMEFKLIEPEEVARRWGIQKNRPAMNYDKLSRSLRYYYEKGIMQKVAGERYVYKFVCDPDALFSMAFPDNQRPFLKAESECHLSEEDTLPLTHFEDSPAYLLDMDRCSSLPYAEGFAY", "how_it_was_run": "as §1"}, "ELF4": {"biological_target": "ELF4 (Homo sapiens, UniProt Q99607 1-663)", "sequence (Q99607 whole entry)": "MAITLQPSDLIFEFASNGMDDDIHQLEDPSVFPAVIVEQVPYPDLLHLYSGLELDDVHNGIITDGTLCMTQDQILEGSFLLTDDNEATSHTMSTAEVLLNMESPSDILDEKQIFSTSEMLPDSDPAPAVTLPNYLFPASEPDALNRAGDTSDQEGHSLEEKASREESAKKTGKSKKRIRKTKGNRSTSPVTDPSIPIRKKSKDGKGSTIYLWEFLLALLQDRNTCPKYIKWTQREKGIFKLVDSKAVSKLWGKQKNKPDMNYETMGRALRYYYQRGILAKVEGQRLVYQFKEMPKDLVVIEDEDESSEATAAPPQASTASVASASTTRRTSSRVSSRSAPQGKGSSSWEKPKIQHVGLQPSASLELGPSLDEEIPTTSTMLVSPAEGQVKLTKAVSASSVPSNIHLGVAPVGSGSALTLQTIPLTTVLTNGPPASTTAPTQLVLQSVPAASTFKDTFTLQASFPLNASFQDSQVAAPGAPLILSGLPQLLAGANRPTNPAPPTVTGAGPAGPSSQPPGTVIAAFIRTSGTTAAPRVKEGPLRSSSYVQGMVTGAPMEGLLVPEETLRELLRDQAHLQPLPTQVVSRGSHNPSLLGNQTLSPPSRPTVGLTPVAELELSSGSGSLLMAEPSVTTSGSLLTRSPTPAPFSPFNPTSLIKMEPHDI", "how_it_was_run": "as §1"}, "ETV1": {"biological_target": "ETV1 (Homo sapiens, UniProt P50549 1-477)", "sequence (P50549 whole entry)": "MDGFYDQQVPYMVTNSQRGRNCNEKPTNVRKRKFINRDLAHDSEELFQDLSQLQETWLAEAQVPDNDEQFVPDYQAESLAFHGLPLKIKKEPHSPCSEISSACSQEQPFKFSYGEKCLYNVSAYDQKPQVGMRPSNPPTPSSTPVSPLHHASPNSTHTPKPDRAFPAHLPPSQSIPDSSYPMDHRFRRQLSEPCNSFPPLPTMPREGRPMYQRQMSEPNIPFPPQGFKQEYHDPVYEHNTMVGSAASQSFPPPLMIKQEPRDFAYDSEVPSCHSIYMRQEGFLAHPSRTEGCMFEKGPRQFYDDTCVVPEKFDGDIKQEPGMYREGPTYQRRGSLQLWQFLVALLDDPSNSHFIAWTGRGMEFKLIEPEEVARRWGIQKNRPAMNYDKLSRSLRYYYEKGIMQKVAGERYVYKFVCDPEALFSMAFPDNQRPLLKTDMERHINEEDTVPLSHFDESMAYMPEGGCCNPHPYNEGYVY", "how_it_was_run": "as §1"}, "ERF": {"biological_target": "T2, ERF (Homo sapiens, UniProt P50548 1-548)", "T2 sequence": "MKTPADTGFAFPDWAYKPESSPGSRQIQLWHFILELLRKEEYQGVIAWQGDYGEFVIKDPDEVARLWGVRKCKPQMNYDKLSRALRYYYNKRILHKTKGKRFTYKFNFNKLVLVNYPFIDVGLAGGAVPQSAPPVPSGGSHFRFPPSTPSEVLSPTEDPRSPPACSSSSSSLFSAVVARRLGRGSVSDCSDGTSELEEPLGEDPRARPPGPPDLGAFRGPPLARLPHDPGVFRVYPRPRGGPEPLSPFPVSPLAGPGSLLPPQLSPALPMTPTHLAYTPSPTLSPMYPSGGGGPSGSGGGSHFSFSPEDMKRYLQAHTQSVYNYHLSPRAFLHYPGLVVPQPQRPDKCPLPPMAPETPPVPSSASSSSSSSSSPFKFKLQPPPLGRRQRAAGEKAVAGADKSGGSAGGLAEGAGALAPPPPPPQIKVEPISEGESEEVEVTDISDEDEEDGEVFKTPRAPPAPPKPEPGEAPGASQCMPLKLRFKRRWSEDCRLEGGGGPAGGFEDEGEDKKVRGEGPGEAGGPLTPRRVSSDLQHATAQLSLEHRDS", "how_it_was_run": "as §1"}, "ETV3L": {"biological_target": "T3, ETV3L (Homo sapiens, UniProt Q6ZN32 1-361)", "T3 sequence": "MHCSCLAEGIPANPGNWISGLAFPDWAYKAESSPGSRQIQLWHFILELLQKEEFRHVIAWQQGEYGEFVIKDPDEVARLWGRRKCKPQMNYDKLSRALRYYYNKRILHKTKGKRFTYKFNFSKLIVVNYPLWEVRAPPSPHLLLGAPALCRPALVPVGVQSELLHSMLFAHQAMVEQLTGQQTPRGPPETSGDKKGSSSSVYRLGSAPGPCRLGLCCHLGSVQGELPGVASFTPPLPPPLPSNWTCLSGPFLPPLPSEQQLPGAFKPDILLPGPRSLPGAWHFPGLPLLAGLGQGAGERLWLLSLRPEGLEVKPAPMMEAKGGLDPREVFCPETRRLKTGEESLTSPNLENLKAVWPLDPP", "how_it_was_run": "as §1"}, "ETS2": {"biological_target": "T4, ETS2 (Homo sapiens, UniProt P15036 1-469)", "T4 sequence": "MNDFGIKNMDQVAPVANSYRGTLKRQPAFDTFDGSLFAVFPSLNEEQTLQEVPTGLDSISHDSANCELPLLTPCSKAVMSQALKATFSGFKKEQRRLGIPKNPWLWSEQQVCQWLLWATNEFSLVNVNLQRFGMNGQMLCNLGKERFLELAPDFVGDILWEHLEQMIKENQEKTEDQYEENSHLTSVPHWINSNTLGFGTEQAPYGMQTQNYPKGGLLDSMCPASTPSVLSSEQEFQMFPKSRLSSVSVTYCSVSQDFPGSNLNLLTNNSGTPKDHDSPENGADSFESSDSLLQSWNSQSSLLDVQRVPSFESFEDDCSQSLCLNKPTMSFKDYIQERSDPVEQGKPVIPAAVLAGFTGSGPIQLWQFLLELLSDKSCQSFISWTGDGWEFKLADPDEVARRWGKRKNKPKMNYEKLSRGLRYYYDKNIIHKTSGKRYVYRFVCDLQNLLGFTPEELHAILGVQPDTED", "how_it_was_run": "as §1"}, "ELF5": {"biological_target": "T5, ELF5 (Homo sapiens, UniProt Q9UKW6-2 1-255)", "T5 sequence": "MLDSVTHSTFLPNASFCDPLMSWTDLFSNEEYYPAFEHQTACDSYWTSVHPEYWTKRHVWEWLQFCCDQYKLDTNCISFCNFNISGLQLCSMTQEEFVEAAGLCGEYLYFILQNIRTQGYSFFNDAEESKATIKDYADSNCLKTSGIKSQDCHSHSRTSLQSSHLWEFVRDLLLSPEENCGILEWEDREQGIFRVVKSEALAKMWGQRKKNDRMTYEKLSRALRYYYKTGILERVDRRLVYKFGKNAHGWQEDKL", "how_it_was_run": "as §1"}, "ETV3": {"biological_target": "T6, ETV3 (Homo sapiens, UniProt P41162-2 1-143)", "T6 sequence": "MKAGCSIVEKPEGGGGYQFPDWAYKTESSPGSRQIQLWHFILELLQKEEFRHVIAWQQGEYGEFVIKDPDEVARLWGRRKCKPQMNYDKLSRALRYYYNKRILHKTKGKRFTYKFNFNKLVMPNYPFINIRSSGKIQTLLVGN", "how_it_was_run": "as §1"}, "ETV6": {"biological_target": "ETV6 (Homo sapiens, UniProt P41212 1-452)", "sequence (P41212 whole entry)": "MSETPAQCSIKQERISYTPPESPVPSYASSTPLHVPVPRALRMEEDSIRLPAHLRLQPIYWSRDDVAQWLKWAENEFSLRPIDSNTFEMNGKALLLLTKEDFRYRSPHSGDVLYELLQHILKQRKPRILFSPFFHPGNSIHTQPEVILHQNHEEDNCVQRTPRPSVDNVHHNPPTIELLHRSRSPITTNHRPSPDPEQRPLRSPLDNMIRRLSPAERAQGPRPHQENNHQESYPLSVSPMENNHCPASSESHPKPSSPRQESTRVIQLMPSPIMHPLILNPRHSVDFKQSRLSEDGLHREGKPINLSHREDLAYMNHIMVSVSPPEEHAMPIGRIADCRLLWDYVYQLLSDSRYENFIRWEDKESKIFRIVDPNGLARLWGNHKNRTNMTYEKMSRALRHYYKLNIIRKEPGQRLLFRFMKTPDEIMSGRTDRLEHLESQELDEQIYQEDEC", "how_it_was_run": "as §1"}}}
{"sequence": "CCCCCC", "values": [{"measurement": "binding signal", "setting": "FEV", "value": "1.03 fold enrichment (6-mer frequency, TF over GST control)"}, {"measurement": "binding signal", "setting": "ETV5", "value": "1.09 fold enrichment (6-mer frequency, TF over GST control)"}, {"measurement": "binding signal", "setting": "ELF4", "value": "1.16 fold enrichment (6-mer frequency, TF over GST control)"}, {"measurement": "binding signal", "setting": "ETV1", "value": "1.11 fold enrichment (6-mer frequency, TF over GST control)"}, {"measurement": "binding signal", "setting": "ERF", "value": "1.05 fold enrichment (6-mer frequency, TF over GST control)"}, {"measurement": "binding signal", "setting": "ETV3L", "value": "1.07 fold enrichment (6-mer frequency, TF over GST control)"}, {"measurement": "binding signal", "setting": "ETS2", "value": "1.1 fold enrichment (6-mer frequency, TF over GST control)"}, {"measurement": "binding signal", "setting": "ELF5", "value": "1.09 fold enrichment (6-mer frequency, TF over GST control)"}, {"measurement": "binding signal", "setting": "ETV3", "value": "1.14 fold enrichment (6-mer frequency, TF over GST control)"}, {"measurement": "binding signal", "setting": "ETV6", "value": "1.06 fold enrichment (6-mer frequency, TF over GST control)"}]}
